Assay results as given in PubChem BioAssay (NCATS).
Inconclusive results are not listed. Calls of active or inactive are those of the source. The call rests on the fitted dose curve; in most records, active means well fitted curve in the direction sought with a large enough effect; inconclusive means small, poorly fitted or top-dose-only effect, or another doubt; inactive means no such curve, though single readings can be large; an effect the other way counts as inactive or inconclusive.

Assays:
[1] = molecular target: Cellular tumor antigen p53 (Homo sapiens) (UniProt P04637); test: Primary qHTS for small molecule compounds that upregulate eGFP-tagged delta133p53alpha (in N-terminal) cells. (AID 2060322); conditions: NCI-H358 eGFP-delta133p53alpha fluorescence, 24 h; activation: stronger effect = higher value;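 further: cells pre-induced with doxycycline then dosed without doxycycline; 0% = DMSO vehicle and 100% = reference activator; nearly all actives have a fitted effect of over 75% in size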
Outline: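 NCI-H358 cells pre-induced 24 h with 10 ng/ml doxycycline for eGFP-delta133p53alpha, plated dox-free and exposed 24 h at 37C to titrated compounds. Fixed, Hoechst-stained; gated GFP peak intensity by laser scanning cytometry, normalized to DMSO (0%) and 57.5 uM 5-azacytidine (100%).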

[2] = molecular target: Aldehyde dehydrogenase, mitochondrial (Homo sapiens) (UniProt P05091); test: qHTS for Inhibitors of the Aldehyde Dehydrogenase Family (ALDH2) Primary screen (AID 2061308); conditions: ALDH2 enzyme inhibition qHTS, 1536-well; series mostly up to 56 µM;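 further: plate controls were vehicle for no effect and reference inhibitor for full effect; nearly all actives have a fitted effect of over 55% in size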
[3] = molecular target: Retinaldehyde dehydrogenase 3 (Homo sapiens) (UniProt P47895); test: qHTS for Inhibitors of the Aldehyde Dehydrogenase Family (ALDH1A3) Primary screen (AID 2061315); conditions: ALDH inhibition qHTS; series mostly up to 56 µM;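 further: plate controls were DMSO vehicle for no effect and reference inhibitor for full effect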

Sequence of Cellular tumor antigen p53 (Homo sapiens) (P04637 whole entry, looked up): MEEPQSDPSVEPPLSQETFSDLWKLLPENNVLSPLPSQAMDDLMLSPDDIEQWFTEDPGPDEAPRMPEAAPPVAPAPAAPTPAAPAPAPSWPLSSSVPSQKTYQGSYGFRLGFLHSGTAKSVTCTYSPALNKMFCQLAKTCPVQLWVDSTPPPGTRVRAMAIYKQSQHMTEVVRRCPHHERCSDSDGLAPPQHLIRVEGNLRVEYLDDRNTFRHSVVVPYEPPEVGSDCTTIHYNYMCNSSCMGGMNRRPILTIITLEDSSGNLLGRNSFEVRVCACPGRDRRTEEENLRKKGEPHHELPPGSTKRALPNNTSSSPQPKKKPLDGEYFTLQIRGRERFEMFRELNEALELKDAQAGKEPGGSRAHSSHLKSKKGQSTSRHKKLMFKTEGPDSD

CC1(C)[C@@H](O)CC[C@]2(C)[C@H]3CC=C4[C@@H]5C[C@](C)(C(=O)O)CC[C@]5(C)CC[C@@]4(C)[C@]3(C)CC[C@@H]12
inactive: activation [1] 7% | Potency [2] | Potency [3]

CCc1ccc(Cc2ccc3c(c2)[C@]2(OC3)O[C@H](CO)[C@@H](O)[C@H](O)[C@H]2O)cc1
inactive: activation [1] 7% | Potency [2] | Potency [3]

CCOCc1cc(OC)c(-c2ccc(C[C@H](NC(=O)c3c(F)cccc3F)C(=O)O)cc2)c(OC)c1
inactive: activation [1] -5.67% | Potency [2] | Potency [3]

C[C@H]1[C@H](C)CC[C@]2(C(=O)O)CC[C@]3(C)C(=CCC4[C@@]5(C)C[C@@H](O)[C@H](O)C(C)(C)C5CC[C@]43C)[C@H]12 (some centres not stated)
inactive: activation [1] -9.16% | Potency [2] | Potency [3]

O=C(O)CCc1cccc(O)c1O[C@@H]1O[C@H](CO)[C@@H](O)[C@H](O)[C@H]1O
inactive: activation [1] 0% | Potency [2] | Potency [3]

CC(=O)OC[C@]12[C@H](OC(C)=O)C(=O)[C@@H]3[C@@H](OC(C)=O)[C@@]14O[C@@]3(C)COC(=O)c1cccnc1[C@@H](C)[C@H](C)C(=O)O[C@@H]([C@H](O)[C@@H]2OC(C)=O)[C@]4(C)O
inactive: activation [1] 6.25% | Potency [2] | Potency [3]

CC1CC(O)C2(C)C(C(=O)O)=CCCC2C1(C)CCc1ccoc1 (configuration not stated)
inactive: activation [1] 8.93% | Potency [2] | Potency [3]

COC1CC(OC2CCC3(C)C(=CCC4C3C(OC(C)=O)C(OC(=O)/C=C/c3ccccc3)C3(C)C(C(C)O)CCC43O)C2)OC(C)C1OC1CC(OC)C(OC2OC(C)C(OC3OC(CO)C(O)C(O)C3O)C(OC)C2O)C(C)O1 (configuration not stated)
inactive: activation [1] 2.29% | activity change, negative = inhibition [2] 13.8% [at 11.2 µM] | activity change, negative = inhibition [3] 9.46% [at 11.2 µM]

C[C@@H]1O[C@@H](OC2C(CO)OC(OCC3OC(OC(=O)[C@]45CCC(C)(C)CC4C4=CCC6[C@@]7(C)CC[C@@H](O)[C@](C)(C(=O)O)C7CC[C@@]6(C)[C@]4(C)CC5)C(O)C(O)C3O)C(O)C2O)[C@H](O)[C@H](O)[C@H]1O (some centres not stated)
inactive: activation [1] -3.82% | Potency [2] | Potency [3]
